Structures are written as SMILES. Hit rate of the full screen: of about 98,000 compounds, about 150 (0.15%) were called active.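 Rule for the calls: active = growth inhibition above about 50% at one test dose (limit read from the data); inactive = the rest.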 What follows is part of a selection rich in actives, with near analogues and random picks from the rest.

This assay in a line: antibacterial activity against E. coli BW25113 – strain BW25113, expanded library, OD600, primary screen (AID 710).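 Note: growth measured after 20 h incubation at 37 °C.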 The conditions noted are these: OD600 absorbance, at 100 µM, hits give high values.
`CCN(CC)C(=O)CSC1c2ccccc2C(=O)N1c1ccccc1` (stereo unspecified): the growth inhibition was 1% (inactive).
Then `CCC1CCCCN1CCCNC(=O)C1CCC(Cn2c(=O)[nH]c3ccccc3c2=O)CC1` (stereo unspecified), with 4% (inactive); and `Brc1ccc(OCCn2ccnc2)cc1`, with 55% (active); and `CCOC(=O)C(=CNc1cccc(C)n1)C(=O)OCC`, with -6% (inactive).
Then `Cc1ccc(S(=O)(=O)N(CC(=O)N/N=C/c2ccc(F)cc2)c2cccc3cccnc23)cc1`, with -18% (inactive).
For `COc1ccc(C(C#N)Nc2ccccc2C)cc1` (stereo unspecified), the growth inhibition was 5% (inactive).
As for `CCN1CCN(c2ccc([N+](=O)[O-])cc2C(=O)c2ccc(Cl)cc2)CC1`, the growth inhibition was 8% (inactive).
Then `Cc1cc2c(cc1C)N(C(=O)CN1C(=O)c3ccccc3C1=O)C(C)(C)c1ssc(=S)c1-2`, with -26% (inactive); and `Cc1ccc(C(=O)N2CCN(C(=O)N3CCOCC3)CC2)cc1`, with 0% (inactive); and `O=C(Cc1ccccc1)N/N=C/c1ccc(Cl)cc1Cl`, with 1% (inactive).
Then `COC(=O)C(NC(=O)c1ccc(OC)cc1)(Nc1ncc(S(=O)(=O)c2ccc([N+](=O)[O-])cc2)s1)C(F)(F)F` (stereo unspecified), with -3% (inactive).
Then `Cc1ccc(S(=O)(=O)N(C)C2(C)CCS(=O)(=O)C2)cc1` (stereo unspecified), with 4% (inactive); and `CCCCc1nc(NCCN)c(C#N)c2c1CSC(C)(C)C2`, with 33% (inactive); and `Cc1ccc(CNC(=O)C2CC(c3ccccc3[N+](=O)[O-])=NO2)o1` (stereo unspecified), with 0% (inactive).
As for `O=C(NC1CCN(C(=S)NCc2ccco2)CC1)c1ccc(F)cc1`, the growth inhibition is -4% (inactive).
Then `CNC(=O)c1c(NC(NC(=O)c2ccco2)C(=O)c2ccc(Cl)cc2)sc2c1CCCC2` (stereo unspecified), with -6% (inactive); and `COC(=O)CNC(c1ccccc1Cl)c1cc(Br)ccc1NC(=O)CCN1CCOCC1` (stereo unspecified), with -3% (inactive).
Turning to `Cc1cccn2c(=O)c(/C=C(\C#N)S(=O)(=O)c3ccc(Cl)cc3)c(N3CCC(C(N)=O)CC3)nc12`, the growth inhibition was 0% (inactive).
In the case of `CCOc1ccc(S(=O)(=O)Nc2nc3cc(OC)ccc3s2)cc1`, the growth inhibition is -6% (inactive).
For `Cc1cccc(NC(=O)CSc2nc3c(c(=O)[nH]2)CCCC3)c1C`, the growth inhibition was 3% (inactive).
As for `CCOc1ccc(NC(=O)c2ccccc2NS(C)(=O)=O)cc1`, the growth inhibition is -4% (inactive).
Regarding `Cc1cccc(NC(=O)N(Cc2cc3cc(C)cc(C)c3[nH]c2=O)CC2COCCO2)c1` (stereo unspecified), the growth inhibition is -1% (inactive).
Regarding `Cc1ccc(-c2nnc(-n3nnc4ccccc43)c3ccccc23)cc1`, the growth inhibition was -7% (inactive).
Then `CCOC(=O)CSc1ncc(-c2cccc(Cl)c2)cn1`, with 2% (inactive); and `O=C(NC(Nc1nc2ccc([N+](=O)[O-])cc2s1)(C(F)(F)F)C(F)(F)F)c1ccccc1`, with 50% (active).
As for `CCCN(Cc1cc2cccc(C)c2[nH]c1=O)S(C)(=O)=O`, the growth inhibition is 2% (inactive).
For `Cc1ccc(C(c2nnnn2CS(=O)(=O)c2ccc(C)cc2)N2CCC(C)CC2)cc1` (stereo unspecified), the growth inhibition is -1% (inactive).
Then `CCCOc1ccc(C2NC(=O)NC(c3ccccc3)=C2C(C)=O)cc1OCC` (stereo unspecified), with -2% (inactive); and `Cc1cc([N+](=O)[O-])ccc1NCc1cccc([N+](=O)[O-])c1`, with -11% (inactive); and `O=c1[nH]n(-c2cccc(Cl)c2)c2ncccc12`, with -6% (inactive).
Take `COC(=O)CNS(=O)(=O)c1ccc(OC)cc1`: the growth inhibition is 1% (inactive).
For the molecule `COc1ccccc1NC(=O)COc1ccc(C(=O)OCC(=O)N(C(C)C)C(C)C)cc1OC`, the growth inhibition is -6% (inactive).
Then `COC(=O)c1c(CCl)noc1C(=O)NC(C)C`, with 1% (inactive).
On to `Cc1cc(OC(=O)c2c(Cl)cccc2Cl)nc(C)n1`, for which the growth inhibition was 5% (inactive).
Then `CC(C)NC(=O)C(=O)N/N=C/c1ccco1`, with 0% (inactive).
Then `NC(=O)COc1ccc(/C=N/NC(=O)C2CCCN2S(=O)(=O)c2ccc(Cl)cc2)cc1` (stereo unspecified), with 6% (inactive); and `COc1ccc(NC(=O)CSc2nc(N)c(-c3ccccc3)c(=O)[nH]2)cc1`, with -12% (inactive).
For `c1ccc(COc2ccccc2CNCc2cccnc2)cc1`, the growth inhibition is 3% (inactive).
Then `CCn1c(/C=C/c2ccc([N+](=O)[O-])o2)nc2ccccc2c1=O`, with 6% (inactive); and `O=C(c1ccc2c(c1)OCO2)N1CCN(C(=O)c2ccco2)CC1`, with 2% (inactive); and `O=C(CN(c1ccccc1)S(=O)(=O)c1ccc(Cl)cc1)Nc1ccccc1C(=O)N1CCCC1`, with -17% (inactive).
Then `O=C(Nc1ccc2nc3n(c(=O)c2c1)CCCCC3)c1ccccc1Cl`, with -6% (inactive).
Then `COc1ccc(-c2nn(C)c(=O)c3ccccc23)cc1NC(=O)COc1ccccc1`, with 2% (inactive).
For the molecule `CCCCn1c(=S)[nH]c2cc(S(=O)(=O)N3CCCCC3)ccc21`, the growth inhibition is 2% (inactive).
As for `CCC(=O)N(Cc1ccccc1)c1ccccn1`, the growth inhibition was -3% (inactive).
Consider `Cc1ccc(S(=O)(=O)N2CCC(C(=O)NCC3CCCO3)CC2)cc1` (stereo unspecified), for which the growth inhibition was -7% (inactive).
Then `O=C(CNC(=O)c1ccccc1)NCC(=O)OCc1ccc(Cl)cc1`, with 1% (inactive); and `c1ccc2c(C[n+]3csc4ccccc43)cccc2c1`, with -14% (inactive).
Then `FC(F)(F)c1cccc(NC(=S)Nc2cccc(Cl)c2)c1`, with 50% (active); and `CCOc1ccccc1NC(=O)C12CC3CC(C1)CC(c1ccc(C)cc1)(C3)C2`, with -16% (inactive).
On to `O=C(Nc1nnc(-c2ccc(Cl)cc2)o1)c1ccccc1Br`, for which the growth inhibition was 57% (active).
Then `CC(C)(C)c1cc2cccnc2n1Cc1ccccc1`, with 9% (inactive); and `COc1ccc(NC(=O)CC2COc3ccccc3O2)c(OC)c1` (stereo unspecified), with 7% (inactive); and `COC(=O)CNS(=O)(=O)c1ccc(Cc2ccc(S(=O)(=O)NCC(=O)OC)cc2)cc1`, with 50% (active).
For `Cc1n[nH]c(=S)n1/N=C/c1ccc(Br)o1`, the growth inhibition is -6% (inactive).
For `CSc1ccc(CCNC(=O)C2CCN(c3nnc(-n4cccc4)s3)CC2)cc1`, the growth inhibition is -3% (inactive).
Then `COc1ccc(CN2CN(C(C)C)CSC2=S)cc1`, with 38% (inactive).
Then `Cn1sc(NC(=O)c2ccccc2)nc1=O`, with -5% (inactive); and `Cc1nn(C)c(Oc2ccc(Cl)cc2)c1C=O`, with -1% (inactive).
Then `Cc1nonc1NC(=O)c1ccccc1Br`, with -2% (inactive).
For `CN(C)c1nc(N)nc(CSc2ccccn2)n1`, the growth inhibition is -1% (inactive).
Turning to `COc1cccc(NC(=O)c2nn(C34CC5CC(CC(C5)C3)C4)cc2[N+](=O)[O-])c1`, the growth inhibition was -6% (inactive).
Then `C=CCN(C(=O)Cn1ncc2c1-c1cc(C)ccc1OC2)c1ccccc1`, with 5% (inactive).
Regarding `CCOc1ccc(N=C2NC(=O)S/C2=C\c2ccc(O)cc2)cc1`, the growth inhibition was -8% (inactive).
Then `S=c1[nH]nc2c3c4c(sc3ncn12)CCCC4`, with 1% (inactive); and `C=CCOC(=O)C1=C(C)NC(SCC(=O)OCC)=C(C#N)C1c1ccc(C)cc1` (stereo unspecified), with -10% (inactive).
Then `CCOC(=O)C1=C(CN2CCc3ccccc32)NC(=O)NC1c1ccc(Cl)cc1` (stereo unspecified), with -2% (inactive); and `CCCCNC(=O)OC(C)CNC(=O)OC` (stereo unspecified), with 10% (inactive).
`C=CCn1c(SCC(=O)/C(C#N)=C(\C)N)nc2sc(C)c(C)c2c1=O`: the growth inhibition is -6% (inactive).
Then `CCCCCOC(=O)c1ccc(N2C(=O)C3C4C=CC(C4)C3C2=O)cc1` (stereo unspecified), with -5% (inactive); and `N#C/C(=C1/CCCN1)c1ccccn1`, with 3% (inactive); and `CC1(C)Cc2nc3sc4c(SCC(=O)NC(c5ccccc5)c5ccccc5)ncnc4c3cc2CO1`, with -10% (inactive).
Then `CC1(C)C2CCC1(C)C(OC(=O)CCn1ccnc1)C2` (stereo unspecified), with 6% (inactive); and `O=C(O)CSCC(=O)Nc1cccc(C(F)(F)F)c1`, with 3% (inactive).
Consider `CN1C2CCC1/C(=C\c1ccccc1Cl)C(=O)/C2=C\c1ccccc1Cl`, for which the growth inhibition is -3% (inactive).
Take `CC(C)C(=O)Nc1cccc(NC(=S)NC(=O)C(c2ccccc2)c2ccccc2)c1`: the growth inhibition is -13% (inactive).
As for `CCSc1nc(-c2ccc(OC)cc2)cc(-c2ccc(OC)cc2)c1C#N`, the growth inhibition is -14% (inactive).
Then `CC(C)Cn1cnc2c1c(=O)n(CC(O)c1ccccc1)c(=O)n2CC(C)C` (stereo unspecified), with 8% (inactive); and `COc1ccccc1NC(=O)c1ccc2nc(N3C(=O)CCC3=O)sc2c1`, with 0% (inactive); and `N=c1c2c(-c3ccccc3)c(-c3ccccc3)n(Cc3ccccc3)c2ncn1CCCO`, with 13% (inactive).
Then `CCN(CC)S(=O)(=O)c1ccc2c3c(cccc13)C(=O)S2`, with 1% (inactive); and `Cc1ccc(OCC(=O)Nn2cnc3ccccc32)cc1`, with 5% (inactive); and `COC(=O)c1sc2ncccc2c1OCc1ccc(Cl)cc1Cl`, with -14% (inactive).
As to `Cc1ccc(N(CC(=O)Nc2cccc(N(C)S(C)(=O)=O)c2)S(C)(=O)=O)cc1`, the growth inhibition is -5% (inactive).
Then `Cc1cc(C)c2cc(CN(Cc3nnnn3Cc3ccc(F)cc3)C3CCCC3)c(=O)[nH]c2c1`, with -11% (inactive).
Then `Cc1ccc(CNC(=O)COc2ccc(S(=O)(=O)NC(C)C)cc2)cc1`, with 0% (inactive); and `Cc1ccc(Cc2c(C)nc3nc(SCC(=O)NCCN4CCOCC4)nn3c2C)cc1`, with -9% (inactive).
Then `ON=C1/C(=N\O)CC2(C/C1=N/O)OCCO2`, with 57% (active); and `Cc1ccc2nc(SCc3nnc(-c4ccccc4[N+](=O)[O-])o3)c(C#N)cc2c1`, with -15% (inactive); and `S=c1nccc(-c2cc(Cl)sc2Cl)[nH]1`, with 3% (inactive).
Consider `CNC(=S)NNC(=O)c1sccc1OCc1ccccc1`, for which the growth inhibition is -7% (inactive).
Then `O=C(CCN1C(=O)c2ccccc2C1=O)Nc1cccc(F)c1`, with 0% (inactive).
Then `COC(=O)c1ccc(NC(=O)c2ccccc2NS(=O)(=O)c2ccccc2)cc1`, with 4% (inactive).
`CC(=O)c1c(C)n([O-])c2ccccc2[n+]1=O`: the growth inhibition was 100% (active).
Take `Cc1ccc(-c2nc3ccccc3[nH]2)cc1NC(=O)c1sc2ccccc2c1Cl`: the growth inhibition is -18% (inactive).
On to `OCCNc1nc2ccccc2[nH]1`, for which the growth inhibition was 2% (inactive).
Then `COc1ccc(S(=O)(=O)Nc2ccc(F)cc2)c(C)c1C`, with 11% (inactive); and `CCCC(=O)Nc1nc2ccc(NC(=O)c3cccnc3)cc2s1`, with 8% (inactive).
Then `Cc1cccc(NC(=O)C(C)N2C(=O)C3C4CC(C(Br)C4Br)C3C2=O)c1` (stereo unspecified), with 7% (inactive).
Turning to `COc1ccc(N2CCN(C(=O)CCc3nc(-c4ccc(C)cc4)no3)CC2)cc1`, the growth inhibition is -5% (inactive).
Then `Cc1nnc(NC(=O)Nc2ccc(Cl)c(Cl)c2)s1`, with -9% (inactive).

(Values after PubChem BioAssay AID710 (SRMLSC, 2007).)
